The whole screen tested about 13,000 compounds, of which about 3,200 (25%) showed an effect of 50% or more. This is one part of the list.
Tested on: P. falciparum stage V gametocytes
Parameters: BacTiter-Glo ATP luminescence viability of purified stage V gametocytes in 384-well plates, per cent inhibition versus DMSO
Conditions: 48 h, 5 µM; inhibitor

SMILES | % Inhibition
Cc1cccc2nc(-c3cccc(-c4cccc(CNCCCN5CCCC5=O)c4)c3)[nH]c12.O=C(O)C(F)(F)F [TCMDC-132751] | 3.721%
COc1ccc(C(=O)CCC(=O)N(CCSC(C)(C)C)Cc2ccc(-c3ccc(CNCCc4ccc(S(C)(=O)=O)cc4)cn3)cc2)cc1F [TCMDC-141517] | 33.86%
OC(CNc1ccnc(Nc2ccc(Cl)cc2)n1)c1ccc(C(F)(F)F)cc1 (centres unmarked) [TCMDC-136597] | -19.72%
COc1ccc2nccc(N3CCC(O)(CCNCc4ccc5c(n4)NC(=O)CS5)CC3)c2n1 [TCMDC-134553] | -13.65%
O=C(Nc1cccnc1)c1cn(-c2ccccc2)nc1-c1cccs1 [TCMDC-124055] | -11.35%
CC(=O)Nc1ccc(C(=O)Nc2cccc(-c3ccc(-c4nc5c(C)cccc5[nH]4)cc3)c2)cn1 [TCMDC-136823] | 57.24%
COc1cc(F)c2ncc(Cl)c(CCN3CCC(NCc4ccc5c(c4)NC(=O)CS5)CC3)c2c1 [TCMDC-135620] | 12.4%
CN(C)Cc1ccc(-c2cc3ncnc(Nc4ccc(OCc5cccc(F)c5)c(Cl)c4)c3s2)[nH]1 [TCMDC-135507] | 40.2%
CC1(C)N=C(N)N=C(N)N1OCCCOc1cc(Cl)c(Cl)cc1Cl [TCMDC-137301] | -2.55%
CC(CNC(=O)c1cc2c(Cl)cc(Cl)cc2[nH]1)CNc1cc(=O)c2ccccc2[nH]1 (centres unmarked) [TCMDC-140624] | -21.72%
CN1CCCC(CN2CCN(Cc3cccc(-c4ccc(-c5nc6ccc(C(F)(F)F)cc6[nH]5)cc4)c3)CC2)C1 (centres unmarked) [TCMDC-133882] | 68.4%
O=c1cc(NCCCNC(CNCCc2ccccc2)c2cc(Br)cc(Br)c2)[nH]c2ccccc12 (centres unmarked) [TCMDC-140370] | -71.22%
Cc1nc(N)nc(N)c1OCc1cccc2ccccc12 [TCMDC-131357] | -0.5645%
Cc1cc(C(F)(F)F)n2nc(C(=O)N(Cc3cncn3Cc3cccc(F)c3)CC3CC3)cc2n1 [TCMDC-132460] | 0.2406%
CC(C)CCN(Cc1cncn1Cc1cccc(C(F)(F)F)c1)C(=O)c1ccccc1C#N [TCMDC-132457] | 14.87%
CCOc1ccc(-c2nonc2NC(=O)c2ccccc2)cc1OCC [TCMDC-125199] | 91.48%
CCNc1cc(C(=O)N[C@@H](Cc2ccccc2)[C@H](O)CN[C@H](C)c2ccccc2)cc(N2CCCC2=O)c1 [TCMDC-138822] | 64.41%
Nc1ncnc2cc(-c3cccc(NC(=O)Nc4ccccc4)c3)sc12 [TCMDC-135255] | -37.99%
CN(C)Cc1ccc(-c2cccc(NC(=O)c3ccc(Cl)cc3)c2)cc1 [TCMDC-132632] | 4.982%
COc1cc2nc(N3CCC(CNC(=O)c4ccc(NC(=O)c5ccc(Cl)cc5)cc4)CC3)nc(N)c2cc1OC [TCMDC-138712] | 79.48%
Oc1cc(Nc2ccnc3cc(-c4cccc(CN5CCOCC5)c4)ccc23)c(F)cc1Cl [TCMDC-138434] | 12.33%
COCCNCc1cccc(-c2ccc(CN(C(=O)Nc3ccccc3)C3CCN(Cc4ccccc4)CC3)cc2)c1 [TCMDC-140599] | 105.4%
CNCc1cccc2[nH]c(-c3csc(Cc4cc(Cl)ccc4OCC(C)C)n3)nc12 [TCMDC-132172] | 92.59%

SMILES | % Inhibition
Cc1ccc(NC(=O)NC2CCN(CCCCCNC(=O)C3CC3c3ccc(Cl)c(Cl)c3)CC2)cc1 (centres unmarked) [TCMDC-136247] | -44.45%
NC(N)=NN=Cc1cc2ccccc2c2ccccc12 [TCMDC-137671] | 48.28%
COc1ccc2nccc([C@@H](O)CN3CCC(NC(=O)/C=C/c4cccc(C)c4)CC3)c2c1 [TCMDC-141114] | -1.317%
CCCSc1nc2c(c(=O)n1CCc1ccccc1)C1(CCCC1)Cc1ccccc1-2 [TCMDC-123890] | -17.67%
O=c1cc(NCCCNC2CCCc3c2ccc2ccccc32)[nH]c2ccccc12 (centres unmarked) [TCMDC-139366] | 0.6782%
CC(C)c1ccc(NC(=O)NCCCC2CCCN(CCCCCNC(=O)/C=C/c3ccc(Cl)c(Cl)c3)C2)cc1 (centres unmarked) [TCMDC-139515] | 38.89%
O=C(Nc1ccc(Cl)cc1)NC1CCN(CCCCCNC(=O)C2CC2c2ccc(Cl)c(Cl)c2)CC1 (centres unmarked) [TCMDC-136251] | -16.96%
Cc1cccc2nc(-c3ccc(-c4ccc(CNCC5CCCO5)cc4)s3)[nH]c12.O=C(O)C(F)(F)F (centres unmarked) [TCMDC-133101] | 42.96%
CC1CN(c2ccc(C(=O)NCC3CC3)cc2NC(=O)OCc2ccccc2)CC(C)O1 (centres unmarked) [TCMDC-134641] | 11.9%
CCN1CCC(N(Cc2ccc(-c3ccc(Cl)cc3)cc2)C(=O)Cn2c(CCc3cccc(F)c3F)cc(=O)c3ccccc32)CC1 [TCMDC-141358] | 109.7%
CC1CN(c2cnn(C/C=C/c3ccc(NC(=O)c4ccc5nonc5c4)cc3)c(=O)c2Cl)CC(C)N1 (stereo not drawn) [TCMDC-132468] | 104.2%
COc1ccc(CC2(CO)CCN(Cc3ccc(O)c(Cl)c3)CC2)cc1 [TCMDC-124684] | -47.93%
Cc1cnc(CN(Cc2ccc(-c3ccc(CNCCc4ccc(S(C)(=O)=O)cc4)cn3)cc2)C(=O)c2ccc([N+](=O)[O-])c(C)c2)cn1 [TCMDC-141520] | 64.44%
NC(=O)c1cccc(C(=O)Nc2ccc(-c3cccc(-c4nc5ccc(F)cc5[nH]4)c3)cc2)c1 [TCMDC-132196] | -0.7681%
Cc1[nH]c(C)c(-c2ccc(-c3ccccc3)nc2)c(=O)c1Br [TCMDC-136158] | 42.67%
Cc1nnsc1C(=O)Nc1cccc(-c2ccc(-c3nc4ccc(F)cc4[nH]3)cc2)c1 [TCMDC-137082] | 79.62%
O=C(Nc1cccc(-c2ccc(-c3nc4cc(C(F)(F)F)ccc4[nH]3)s2)c1)c1cccnc1 [TCMDC-136922] | 0.1958%
CCn1c(-c2nonc2N)nc2c(-c3cccc(Cl)c3)ncc(OCCCNCCc3cnc[nH]3)c21 [TCMDC-135919] | 106.8%
CN1CCCC(CN2CCN(Cc3cccc(-c4ccc(-c5nc6ccc(F)cc6[nH]5)cc4)c3)CC2)C1 (centres unmarked) [TCMDC-133891] | 104.2%
C=CCCCNCC(NCCCNc1cc(=O)c2ccccc2[nH]1)c1cc(Br)cc(Br)c1 (centres unmarked) [TCMDC-140371] | -52.81%
CC(C)CCNC(=O)C1Cc2c([nH]c3cc(Br)ccc23)C2(CCN(CCc3ccccc3)CC2)N1 (stereo not drawn) [TCMDC-141259] | -3.364%
O=C(CC(c1ccccc1)c1ccccc1O)N1CCOCC1 (centres unmarked) [TCMDC-125747] | -30.1%
CC(C)(C)c1ccc(NC(=O)c2ccc(CN3CCCN(Cc4ccsc4)CC3)cc2)cc1 [TCMDC-136445] | -5.74%

SMILES | % Inhibition
Cc1cccc2[nH]c(-c3ccc(-c4cccc(NC(=O)Nc5ccc6c(c5)OCO6)c4)cc3)nc12 [TCMDC-133166] | -1.928%
Cc1c(Cc2ccccc2Br)cnc2nc(N)nc(N)c12 [TCMDC-137244] | -16.64%
CCOC(=O)N1CCN(C(=O)Nc2ccc(Cl)cc2)CC1 [TCMDC-125820] | -28.23%
O=S(=O)(c1cccc2cccnc12)N1CCN(C2CCCCC2)CC1 [TCMDC-123840] | 8.014%
O=S(=O)(Nc1cccc(CCN2CCC(N3CCCCC3)CC2)c1)c1ccc(Oc2ccccc2)cc1 [TCMDC-134072] | 70.07%
Cc1cccc2nc(-c3ccc(-c4ccc(CNCc5ccc(CN)cc5)cc4)s3)[nH]c12 [TCMDC-132809] | 97.61%
O=C(NC1CCN(Cc2ccccc2O)C1)c1ccc(Cl)c(Cl)c1 (stereo not drawn) [TCMDC-141737] | 3.103%
CN1CCN(CC2(Nc3nccc(NCCc4cn(C)c5ccccc45)n3)CCCCC2)CC1 [TCMDC-135122] | 114.3%
c1ccc(COc2ccc(Nc3ncnc4cnc(-c5ccc(CN6CCCCC6)o5)cc34)cc2)cc1 [TCMDC-137775] | -26.66%
Cc1cc(NC(=O)[C@@H](Nc2ccc(C#N)c3ccccc23)C2CCCCC2)ccc1F [TCMDC-136635] | -42.79%
N#Cc1ccc(N2CCN(Cc3ccc(-c4ccc(-c5nc6ccc(F)cc6[nH]5)s4)cc3)CC2)nc1 [TCMDC-133115] | -21.41%
O=S(=O)(NCCN1CCCC1)c1ccc(-c2ccc(CNCc3ccc(F)cc3)cc2)s1 [TCMDC-132284] | 66.59%
CC(C)C(NC(=O)Cc1cccc2ccccc12)C(=O)Nc1cccc(C#N)c1 (centres unmarked) [TCMDC-125329] | -6.888%
COc1ccccc1CNc1ncc(-c2ccsc2)c(-c2nccs2)n1 [TCMDC-125376] | 13.46%
COc1ccccc1CCNc1nc(C)cc(N[C@@H](Cc2ccccc2)C(=O)NCc2cccc(F)c2)n1 [TCMDC-134893] | 92.55%
O=C(Nc1ccc(-c2nc3ccccc3[nH]2)cc1)c1ccc(S(=O)(=O)N2CCc3ccccc32)cc1 [TCMDC-125713] | -13.88%
CCCn1c(SCC(=O)Nc2cc(Cl)ccc2Cl)n[nH]c1=O [TCMDC-123548] | -15.86%
O=C(NCc1cccc(C(F)(F)F)c1)C1CCCN(C(=O)c2ccc(O)c(-c3ccc(Cl)c(Cl)c3)c2)C1 (stereo not drawn) [TCMDC-140885] | 20.85%
O=C(NCCNc1noc(-c2sccc2Br)n1)c1ccc(Cl)cc1 [TCMDC-134182] | 2.834%
Cc1c(CNCCCNc2cc(=O)c3ccccc3[nH]2)sc(-c2ccco2)c1Br [TCMDC-141065] | -27.75%
Cc1ccc2cc(NC(=O)CCCCCCCON3C(N)=NC(N)=NC34CCCCC4)ccc2n1 [TCMDC-140377] | 0.7997%
Cc1nc(N)nc(N)c1-c1cc(Cl)c(N)c(Cl)c1 [TCMDC-137386] | -88.48%

Source: publication PMC4552634, “A New Set of Chemical Starting Points with Plasmodium falciparum Transmission-Blocking Potential for Antimalarial Drug Discovery” (PLoS ONE, 2015)
